We go through 23 molecules from PubChem BioAssay (Tox21).

Inconclusive results are not listed. The source made the active and inactive calls. Unless noted, calls follow the shape of the dose curve; as a rule, active = well fitted curve in the direction sought with a large enough effect in the repeat runs; inconclusive = weak or mixed curves; inactive = no such curve, though single readings can be large; an effect the other way counts as inactive or inconclusive.

A short description of assay [1]: qHTS assay to identify small molecule antagonists of the estrogen related receptor (ERR) signaling pathway (AID 1224819;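 also: luminescence from an ERR-driven luciferase reporter measured with One-Glo reagent; series mostly up to about 46 µM; nearly all actives have a fitted effect of over 50% in size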). In outline:
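Luminescence readout (One-Glo, 30 min, RT) of ERR cell line after 18 h compound exposure at 37 C; cells seeded 2,000/well, pre-incubated 6 h, compounds pinned from DMSO stocks.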
For orientation: In qHTS, concentration-response curves come from the screen itself.

Assay [2] can be described thus: qHTS assay to identify small molecule agonists of the estrogen related receptor (ERR) signaling pathway (AID 1224820). In outline: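 Quantitative HTS of the LOPAC library used NTP ERR reporter cells treated 18 h at 37 C. Signal is luminescence after One-Glo addition and a 30 min room-temperature incubation.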
Assay [3] is described as follows: qHTS assay to identify small molecule agonists of the estrogen related receptor signaling pathway with the pleiotropic PPARgamma coactivator (PGC) (AID 1224823). In outline: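 Cell-based luciferase assay in the NTP-supplied PGC/ERR line, 2,000 cells/well; 18 h compound exposure at 37 C, luminescence after One-Glo.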
Assay [4] in a line: qHTS assay to identify small molecule agonists of the vitamin D receptor (VDR) signaling pathway - cell viability counter screen (AID 743224). Also: nearly all actives have a fitted effect of over 50% in size. Also: potency is read from the fitted curve at half-maximal effect. In outline:
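Plated VDR-bla cells (4 h, 37C) received compound, incubated 16 h, then LiveBLAzer substrate 2 h RT; CellTiter-Glo added afterwards, luminescence read at 30 min.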

Assay [5] in a line: qHTS assay to identify small molecule antagonists of the vitamin D receptor (VDR) signaling pathway - cell viability counter screen (AID 743225). Also: nearly all actives have a fitted effect of over 50% in size. Also: potency is read from the fitted curve at half-maximal effect. In outline:
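Same-well multiplex: following 16 h treatment of HEK 293T cells carrying a UAS-driven beta-lactamase reporter with compound and agonist (3 nM final), and a 2 h FRET substrate step, CellTiter-Glo was added and luminescence read after 30 min.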

A short description of assay [6]: qHTS assay to identify small molecule agonists of the endoplasmic reticulum stress response signaling pathway (AID 1159516; active = well fitted activation curve with a large enough effect in the signal ratio in the repeat runs, not every such curve was filed as active; the % refers to the signal ratio). In outline:
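An ESRE-bla HeLa cell assay: compounds were pin-transferred from DMSO onto overnight-plated cells and left 5 hr at 37 C. Substrate was then loaded for 2 hr at room temperature before reading fluorescence at 460 nm and 530 nm.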

Assay [7] can be described thus: qHTS assay to identify small molecule agonists of the endoplasmic reticulum stress response signaling pathway - cell viability counter screen (AID 1159517; calls by dose curve;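 also: HeLa cells carrying an ER stress response element beta-lactamase reporter; series mostly up to about 61 µM; nearly all actives have a fitted effect of over 50% in size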). In outline: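 Counter-screen wells were identical to the reporter wells. Cells were plated at 1,500 per well and dosed for 5 hr, then read for luminescence 30 min after CellTiter-Glo addition.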
A short description of assay [8]: qHTS assay to identify small molecule antagonists of the retinoid-related orphan receptor gamma (ROR-gamma) signaling pathway - cell viability counter screen (AID 1159520). Also: nearly all actives have a fitted effect of over 50% in size. In outline: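 Tet-on ROR gamma CHO cells were given compounds for 2 hr, then doxycycline hyclate at 1 uM final, and incubated 16 hr at 37 C. Viability was measured as ATP content by CellTiter-Glo luminescence.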

The nature of assay [9]: qHTS assay to identify small molecule agonists of the AP-1 signaling pathway - cell viability counter screen (AID 1159525; calls by dose curve; also: nearly all actives have a fitted effect of over 55% in size; also: potency is read from the fitted curve at half-maximal effect). In outline:
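AP-1-bla ME-180 cells in Opti-MEM with 0.5% dialyzed FBS, compound exposure 5 h at 37 C in 15-point titration. Viability read in the same wells as ATP content by CellTiter-Glo luminescence, normalised to tetra-n-octylammonium bromide and DMSO controls.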

The nature of assay [10]: qHTS assay to identify small molecule agonists of the AP-1 signaling pathway (AID 1159526; calls by dose curve; also: potency is read from the fitted curve at half-maximal effect).
Assay [11] in a line: qHTS assay to identify small molecule antagonists of the retinoid acid receptor (RAR) signaling pathway - cell viability counter screen (AID 1159551). Also: nearly all actives have a fitted effect of over 35% in size. Also: potency is read from the fitted curve at half-maximal effect. In outline: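 Retinol-stimulated (1 uM final) C3RL4 cells, compound 6 h, 37 C; readout CellTiter-Glo luminescence (ATP) after 30 min RT incubation.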
Assay [12] can be described thus: qHTS assay to identify small molecule agonists of the retinoic acid receptor (RAR) signaling pathway (AID 1159553). In outline:
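Reporter readout comes from luciferase under RARE control in C3RL4 cells; compound exposure lasts 6 hr at 37 C in 5% CO2, and luminescence is recorded following a 30 min room-temperature incubation with reagent.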

Assay [13] has as its target Nuclear receptor ROR-gamma (Homo sapiens) (UniProt P51449). Description: qHTS assay to identify small molecule antagonists of the retinoid-related orphan receptor gamma (ROR-gamma) signaling pathway (AID 1159521; also: nearly all actives have a fitted effect of over 50% in size; also: potency is read from the fitted curve at half-maximal effect). In outline:
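Inducible-expression reporter assay: doxycycline (1 uM final) switched on RORγ in CHO cells bearing a ROR response element-luciferase construct, with test compounds present from 2 h beforehand. Decreased luminescence after 16 h defined antagonist activity.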

Assay [14] can be described thus: qHTS assay to identify small molecule agonists of the RXR signaling pathway - cell viability counter screen (AID 1159529). Also: nearly all actives have a fitted effect of over 50% in size. Also: potency is read from the fitted curve at half-maximal effect. In outline: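 Counter screen: CellTiter-Glo luminescence. Cells: RXR-alpha-UAS-bla HEK 293T. Medium: 2% charcoal-stripped FBS. Treatment: 16 h, 37 C. Reagent incubation: 30 min, RT.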
The nature of assay [15]: qHTS assay to identify small molecule antagonists of the retinoic acid receptor (RAR) signaling pathway (AID 1159552; also: nearly all actives have a fitted effect of over 50% in size; also: potency is read from the fitted curve at half-maximal effect). In outline:
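Antagonism of retinol-induced RARE reporter activity was measured in C3RL4 cells. Exposure to compounds and 1 uM final retinol lasted 6 hr at 37 C, with luminescence as endpoint.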

Assay [16] is described as follows: qHTS assay to identify small molecule antagonists of the estrogen related receptor (ERR) signaling pathway from Tox21 library - cell viability counter screen (AID 1224834). Also: nearly all actives have a fitted effect of over 30% in size. Also: potency is read from the fitted curve at half-maximal effect. In outline:
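After 17.5 h of compound exposure at 37 C, ERR cells are incubated with CellTiter-Fluor for 30 min and fluorescence intensity serves as the viability measure.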

The target in assay [17] is Retinoic acid receptor RXR-alpha (Homo sapiens) (UniProt P19793). Description: qHTS assay to identify small molecule agonists of the RXR signaling pathway (AID 1159527; calls by dose curve; also: nearly all actives have a fitted effect of over 35% in size). In outline: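 Compounds in DMSO were added to RXR-alpha-UAS-bla HEK 293T cells kept in 2% charcoal-stripped serum, and incubated 16 hr at 37 C with 5% CO2. Reporter signal came from a 2 hr B/G FRET substrate step.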
Retinoic acid receptor RXR-alpha (Homo sapiens), sequence (P19793 whole entry, looked up): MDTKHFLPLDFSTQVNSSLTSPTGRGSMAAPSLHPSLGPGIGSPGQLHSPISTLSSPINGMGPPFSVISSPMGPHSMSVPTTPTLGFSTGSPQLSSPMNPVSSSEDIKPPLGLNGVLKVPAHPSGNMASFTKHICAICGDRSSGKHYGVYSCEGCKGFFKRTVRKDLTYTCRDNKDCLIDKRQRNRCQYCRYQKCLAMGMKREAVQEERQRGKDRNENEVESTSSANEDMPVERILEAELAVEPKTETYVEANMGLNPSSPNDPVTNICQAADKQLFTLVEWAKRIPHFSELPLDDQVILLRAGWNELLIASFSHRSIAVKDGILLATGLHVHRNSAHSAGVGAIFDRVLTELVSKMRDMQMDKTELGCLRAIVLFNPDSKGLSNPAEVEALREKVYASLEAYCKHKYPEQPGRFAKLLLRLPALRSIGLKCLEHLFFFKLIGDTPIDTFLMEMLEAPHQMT

In the case of `CCCCCCCC/C=C\CCCCCCCC(=O)NCc1ccc(O)c(OC)c1`, the Potency result in assay [1] is “inactive”. Also, the molecule was called inactive in assay [2] and in [3].

In the case of `CC(C)N=C(N)/N=C(\N)Nc1ccc(Cl)cc1`, the Potency result in [4], in [5], in assay [6], in assay [7], in assay [8] and in assay [9] was “inactive” each time. The Potency result in [10], in assay [11] and in assay [12] was “inactive” each time.

Turning to `Cc1cccc(C)c1NC(=O)CN1CCN(CCCC(c2ccc(F)cc2)c2ccc(F)cc2)CC1`, the Potency in [4] is 29.8 µM (active); in assay [13] it was 21.1 µM (active); in assay [14], 21.3 µM (active); in assay [15], 26.6 µM (active); in [16], 21.1 µM (active). Further, the Potency entry in assay [6] and in [7] was “inactive” in each case.

As for `CNC(=O)c1cc(Oc2ccc(NC(=O)Nc3ccc(Cl)c(C(F)(F)F)c3)cc2)ccn1`, the Potency in assay [4] is 23.7 µM (active); in assay [5], 12 µM (active); in assay [13] it was 13.3 µM (active); in assay [15] it was 29.8 µM (active); in [16] it was 26.6 µM (active). The Potency result in [6], in assay [7], in assay [9], in [11] and in assay [12] was “inactive” each time.

For the molecule `CCCCN(CCCC)CCC(O)c1cc2c(Cl)cc(Cl)cc2c2cc(C(F)(F)F)ccc12` (stereo unspecified), the Potency entry in assay [4], in [6], in assay [7] and in assay [11] was “inactive” in each case. In addition, the Potency is 29.8 µM (active) in assay [13] and 23.9 µM (active) in assay [14].

As to `CNCC[C@H](Oc1cccc2ccccc12)c1cccs1`, the Potency in [4] is 11.9 µM (active); in assay [5], 8.49 µM (active); in [14], 23.9 µM (active); in [15], 23.7 µM (active). In addition, the Potency result in assay [6], in [7], in assay [8], in assay [9] and in [11] was “inactive” each time.

Turning to `CCO[Si](CCCSSSSCCC[Si](OCC)(OCC)OCC)(OCC)OCC`, the Potency entry in assay [6], in [7], in assay [8] and in assay [11] was “inactive” throughout. Moreover, the Potency in assay [9] is 24.6 µM (active); in assay [14], 21.9 µM (active).

Regarding `CCCCCCCCCCCCCCCC`, the Potency entry in assay [4], in [5], in assay [6], in [7], in assay [8] and in assay [9] was “inactive” each time. Besides, the Potency result in [10], in assay [14], in assay [11], in [15], in assay [12] and in assay [16] was “inactive” in each case.

Take `C=CC(=O)OCCC#N`: the Potency result in assay [4], in assay [5], in assay [6], in [7], in [9] and in assay [14] was “inactive” each time. In addition, the Potency entry in [11], in assay [12] and in assay [16] was “inactive” throughout.

Consider `CCC(=O)OCCc1ccccc1`, for which, in assay [4], the Potency is 41.8 µM (active). Further, the Potency result in assay [5], in [6], in assay [7], in assay [8], in assay [9] and in assay [14] was “inactive” throughout. The Potency entry in [11] is “inactive”.

Take `CC(C(O)c1ccccc1)N(C)CCOC(c1ccccc1)c1ccccc1` (stereo unspecified): the Potency result in [6], in [7] and in assay [11] was “inactive” in each case.

Consider `CC(C)=C1CC[C@@H](C)CC1=O`, for which the Potency entry in [4], in [5], in [6], in assay [8], in [13] and in assay [9] was “inactive” each time. Moreover, the Potency result in assay [10], in assay [17], in [14], in assay [11] and in assay [16] was “inactive” each time.

For `CCN(CC)CCNc1ccc(CO)c2sc3ccccc3c(=O)c12`, the Potency entry in [6], in assay [7], in assay [8], in assay [10], in [11] and in [12] was “inactive” throughout. Further, the figures for the Potency in [14] and in assay [16] were 6.01 µM (active) and 13.3 µM (active), respectively.

With `O=C1NC2CCCCN2C12CCN(CCCN1c3ccccc3CCc3ccc(Cl)cc31)CC2` (stereo unspecified), the Potency entry in assay [4], in [6] and in assay [7] was “inactive” each time. In addition, the Potency in assay [5] was 23.9 µM (active); in [13], 23.7 µM (active); in assay [14], 21.3 µM (active); in assay [15] it was 29.8 µM (active); in assay [16], 29.8 µM (active).

For the molecule `[O]=[Zr]`, the Potency entry in [4], in assay [5], in assay [6], in assay [7], in [8] and in [10] was “inactive” throughout. Further, the Potency entry in [17], in assay [14], in assay [11], in assay [12] and in [16] was “inactive” in each case.

On to `CN(C)CCCN1c2ccccc2Sc2ccc(C(F)(F)F)cc21`, for which the Potency result in [6], in assay [7], in assay [8], in assay [9] and in [11] was “inactive” each time. Besides, the Potency in assay [10] is 16.9 µM (active); in assay [15], 29.8 µM (active).

`Cc1nc(Nc2ncc(C(=O)Nc3c(C)cccc3Cl)s2)cc(N2CCN(CCO)CC2)n1`: the Potency result in [5], in [6], in assay [7], in assay [9], in [11] and in [12] was “inactive” throughout. Besides, the Potency in assay [15] is 16.8 µM (active); in [16] it was 13.3 µM (active).

As to `C(=C/c1ccccc1)/c1ccccc1`, the Potency entry in assay [4], in assay [5], in assay [6], in [8], in [13] and in [9] was “inactive” throughout. The Potency entry in [10], in assay [17], in [14], in assay [11], in [15] and in assay [12] was “inactive” each time.

With `C=C[C@](C)(O)CC[C@@H]1[C@@]2(C)CCCC(C)(C)[C@@H]2CC[C@@]1(C)O`, the Potency in [4] is 43.6 µM (active); in [5], 43.6 µM (active); in assay [9], 24.5 µM (active); in assay [14] it was 43.6 µM (active); in assay [11], 61.1 µM (active); in [16], 61.1 µM (active). In addition, the Potency entry in assay [6] and in assay [7] was “inactive” throughout.

With `O=C(O)CC(=O)O`, the Potency result in [4], in assay [5], in [6], in [7], in [8] and in assay [10] was “inactive” in each case. Moreover, the Potency result in assay [17], in [11], in assay [15], in [12] and in [16] was “inactive” throughout.

Consider `CC(NCCC(c1ccccc1)c1ccccc1)c1ccccc1` (stereo unspecified), for which the Potency in [4] was 23.7 µM (active); in assay [13] it was 29.8 µM (active); in [16] it was 29.8 µM (active). For the same molecule, the Potency entry in assay [6] and in [7] was “inactive” in each case.

As for `Cc1ccc2ccc3cccc4ccc1c2c34`, the Potency result in [4], in assay [6], in [7], in assay [8], in assay [9] and in [10] was “inactive” in each case. Further, the Potency result in [11], in [15], in [12] and in [16] was “inactive” each time.

On to `O=C1OC(OC(=O)c2cccnc2Nc2cccc(C(F)(F)F)c2)c2ccccc21` (stereo unspecified), for which the Potency result in assay [4], in [5], in assay [6], in assay [7], in assay [8] and in assay [9] was “inactive” throughout. In addition, the Potency result in assay [14], in assay [11], in assay [15] and in [16] was “inactive” throughout.
